Assay results as given in PubChem BioAssay (NCATS).
Values joined by “and” are separate entries in the source; they are usually repeats but may differ in a detail not shown here. Identical values can stand only once. Inconclusive results are not listed. Active and inactive are the calls of the source. Unless noted, calls follow the shape of the dose curve; as a rule, active = well fitted curve in the direction sought with a large enough effect; inconclusive = small, poorly fitted or top-dose-only effect, or another doubt; inactive = no such curve, though single readings can be large; an effect the other way counts as inactive or inconclusive.

Assays:
[1] = Cell Viability - N2a (AID 540); conditions: N2a mouse neuroblastoma cell viability; at 92.2 µM (top of the series);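 also: plate controls were DMSO alone for no effect and tamoxifen control for full effect; nearly all actives have a fitted effect of over 45% in size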
Outline: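 Mouse neuroblastoma N2a cells (1500/well) were preincubated 5 hr at 37 °C, then exposed to compounds for 40 hr at 37 °C in complete medium. Viability was read as intracellular ATP by CellTiter-Glo luminescence; AC50 from Hill fits.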

[2] = molecular target: Cytochrome P450 3A4 (Homo sapiens) (UniProt P08684); assay: qHTS Assay for Inhibitors and Substrates of Cytochrome P450 3A4 (AID 884); also: % is scaled to controls: 0 for no effect and ±100 for the full control effect; nearly all actives have a fitted effect of over 50% in size
Cytochrome P450 3A4 (Homo sapiens), sequence (P08684 whole entry, looked up): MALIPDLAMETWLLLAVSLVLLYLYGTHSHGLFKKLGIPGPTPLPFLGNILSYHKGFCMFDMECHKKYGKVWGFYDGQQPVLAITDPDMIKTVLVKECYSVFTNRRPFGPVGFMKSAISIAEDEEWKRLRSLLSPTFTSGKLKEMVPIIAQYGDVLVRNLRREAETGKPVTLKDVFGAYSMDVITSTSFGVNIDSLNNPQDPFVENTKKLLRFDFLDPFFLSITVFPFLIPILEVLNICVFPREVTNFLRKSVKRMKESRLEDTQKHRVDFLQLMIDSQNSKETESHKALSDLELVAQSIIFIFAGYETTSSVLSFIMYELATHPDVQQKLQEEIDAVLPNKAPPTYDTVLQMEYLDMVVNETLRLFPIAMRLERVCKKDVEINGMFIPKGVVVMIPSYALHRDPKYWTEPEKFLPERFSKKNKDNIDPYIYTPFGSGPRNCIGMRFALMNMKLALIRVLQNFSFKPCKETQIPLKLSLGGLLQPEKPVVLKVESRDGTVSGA
Outline: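 20 nM human CYP3A4 with 25 uM Luciferin-PPXE (at KM) in 200 mM KPO4, preincubated 10 min with compound; NADPH regeneration started a 60 min RT reaction. Luciferin detected by luminescence, normalized to 57 uM ketoconazole as full inhibition.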

[3] = MultiTox-Fluor Cytotoxicity Assay - LYMP1-001 - Dead Cells (AID 946);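 also: 0% = DMSO and 100% = tetraoctylammonium bromide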
Outline: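 In this qHTS, 15 uM tetraoctylammonium bromide defined 100% and DMSO defined basal activity. Lymphoblastoid cells (LYMP1-001, 2500 per well) received compound for 16 hr at 37 C before a fluorogenic dead-cell substrate readout at 485/520 nm.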

[4] = Cell Viability - LYMP1-002 - Assay at 16 hr (AID 948);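 also: 0% = DMSO alone and full effect = 92 µM tetraoctylammonium bromide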
Outline: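 In this qHTS, lymphoblastoid LYMP1-002 cells (human) receive compounds for 16 hr at 37 C. Viability is taken from CellTiter-Glo ATP luminescence, and AC50 derives from standard Hill fits.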

[5] = MultiTox-Fluor Cytotoxicity Assay - LYMP1-003 - Live Cells (AID 962);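 also: 0% = DMSO only and full loss = 92 µM tetraoctylammonium bromide; cytotoxic hits lower the live-cell protease signal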
Outline: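 LYMP1-003 human lymphoblastoid cells (2500/well) in complete medium were preincubated 5 hr at 37 C, then exposed to compounds for 16 hr at 37 C. Live-cell protease cleavage of GF-AFC read by fluorescence (Ex/Em 405/510); AC50 from Hill fits.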

[6] = Cell Viability - LYMP1-003 - Assay at 24 hr (AID 963);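 also: plate controls were DMSO only for no effect and tetraoctylammonium bromide positive control for full effect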
Outline: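 Human lymphoblastoid LYMP1-003 cells (2500/well) were rested 5 hr at 37 C, then exposed to compounds in complete medium for 24 hr at 37 C. Cellular ATP was quantified by CellTiter-Glo luminescence, and AC50 values came from Hill fits of concentration-response data.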

[7] = Cell Viability - LYMP1-003 - Assay at 40 hr (AID 964); also: % is scaled to controls: 0 for no effect and ±100 for the full control effect; nearly all actives have a fitted effect of over 60% in size
Outline: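 Human lymphoblastoid LYMP1-003 cells, 2500/well in complete medium, rested 5 hr at 37 C, then exposed to compounds for 40 hr at 37 C. Viability read as intracellular ATP by CellTiter-Glo luminescence; AC50 from Hill fits of concentration-response data.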

[8] = Cell Viability - LYMP2-003 (AID 965);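 also: cells exposed to compounds for 24 h before reading; 0% = DMSO only and full effect = 92 µM tetraoctylammonium bromide; nearly all actives have a fitted effect of over 50% in size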
Outline: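 qHTS, human lymphoblastoid line, 2500 cells/well, complete medium. 24 h drug, 37 C. ATP-based luminescent readout; Hill-fit AC50.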

[9] = Cell Viability - LYMP2-017 (AID 972); also: % is scaled to controls: 0 for no effect and ±100 for the full control effect; nearly all actives have a fitted effect of over 55% in size
Outline: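 Human lymphoblastoid cells (2500/well) were seeded in complete medium, held 5 hr at 37 C, then exposed to compounds for 24 hr at 37 C. Intracellular ATP was read by CellTiter-Glo luminescence after 30 min at room temperature, with AC50 values from Hill-equation fits.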

[10] = Cell Viability - LYMP2-025 (AID 976);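 also: plate controls were DMSO only for no effect and tetraoctylammonium bromide control for full effect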
Outline: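 Human lymphoblastoid LYMP2-025 cells (2500/well) were pre-incubated 5 hr at 37 C, then treated with compounds for 24 hr at 37 C in complete medium. Viability was read as intracellular ATP by CellTiter-Glo luminescence; AC50 from Hill fits.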

[11] = Cell Viability - LYMP2-002 (AID 977);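 also: plate controls were DMSO only for no effect and 92 µM tetraoctylammonium bromide for full effect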
Outline: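 Luminescent ATP readout (CellTiter-Glo, 30 min room temperature) after 24 h compound exposure at 37 C of a human lymphoblastoid line, 2500 cells/well. AC50 values derived by standard Hill fitting of qHTS concentration-response data.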

[12] = Cell Viability - LYMP2-007 (AID 979);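 also: cells exposed to compound for 24 h before reading; 0% = DMSO only and the negative end = 92 µM tetraoctylammonium bromide; nearly all actives have a fitted effect of over 60% in size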
Outline: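 Human lymphoblastoid cells (2500/well) were plated in complete medium, incubated 5 hr at 37 C, then exposed to compounds for 24 hr at 37 C. Intracellular ATP was read by CellTiter-Glo luminescence after 30 min at room temperature; AC50 from Hill fits.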

[13] = Cell Viability - LYMP2-008 (AID 980); also: % is scaled to controls: 0 for no effect and ±100 for the full control effect; nearly all actives have a fitted effect of over 60% in size
Outline: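 Human lymphoblastoid cells (2500/well) were plated, held 5 hr at 37 C, then exposed to compounds for 24 hr at 37 C in complete medium. Intracellular ATP was read by CellTiter-Glo luminescence; AC50 from Hill-fitted concentration-response.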

[14] = Cell Viability - LYMP2-014 (AID 983);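 also: plate controls were DMSO only for no effect and 92 µM tetraoctylammonium bromide for full effect; nearly all actives have a fitted effect of over 50% in size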
Outline: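 Human lymphoblastoid cells (2500/well) were pre-incubated 5 hr at 37 C, then exposed to compounds in complete medium for 24 hr at 37 C. Intracellular ATP was read by CellTiter-Glo luminescence after 30 min at room temperature; AC50 from Hill fits.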

[15] = Cell Viability - LYMP1-002 - Assay at 24 hr (AID 993); also: % is scaled to controls: 0 for no effect and ±100 for the full control effect
Outline: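 Human lymphoblastoid LYMP1-002 cells, 2500/well in complete medium, were treated with compounds for 24 h at 37 C; intracellular ATP was read by CellTiter-Glo luminescence. AC50 values came from Hill-equation fits of qHTS concentration-response data.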

[16] = molecular target: Peroxisome proliferator-activated receptor alpha (Homo sapiens) (UniProt Q07869); assay: qHTS assay for small molecule agonists of the peroxisome proliferator-activated receptor alpha (PPARalpha) signaling pathway (AID 651778); conditions: PathHunter PPARalpha complementation, chemiluminescence, 6 h; hits give high values; also: % of control where 0% means no effect
Peroxisome proliferator-activated receptor alpha (Homo sapiens), sequence (Q07869 whole entry, looked up): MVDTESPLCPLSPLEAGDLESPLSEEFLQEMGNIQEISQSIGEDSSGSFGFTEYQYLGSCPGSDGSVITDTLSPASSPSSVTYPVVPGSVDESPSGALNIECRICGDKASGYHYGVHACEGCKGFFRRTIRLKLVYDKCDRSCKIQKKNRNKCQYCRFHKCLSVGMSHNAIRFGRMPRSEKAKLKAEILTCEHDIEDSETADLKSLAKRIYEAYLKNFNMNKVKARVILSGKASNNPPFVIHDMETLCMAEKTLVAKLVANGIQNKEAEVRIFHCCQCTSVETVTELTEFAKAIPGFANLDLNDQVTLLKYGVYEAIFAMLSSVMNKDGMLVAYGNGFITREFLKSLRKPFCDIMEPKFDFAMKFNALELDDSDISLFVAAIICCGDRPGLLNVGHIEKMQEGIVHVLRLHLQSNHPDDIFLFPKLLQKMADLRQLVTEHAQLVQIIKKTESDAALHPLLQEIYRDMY
Outline: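 Cells plated at 2,000/well and held overnight at 37 C, 5% CO2, then compound added by pin tool for 6 hr; after PathHunter detection reagent and 60 min at room temperature, chemiluminescence from enzyme complementation was read.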

[17] = qHTS assay for small molecule agonists of the antioxidant response element (ARE) signaling pathway measured by Nrf2-dependant transcriptional activity (AID 720636; active = well fitted curve in the direction sought with a large enough effect in the repeat runs; an effect the other way counts as inactive or inconclusive;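 also: HepG2 cells with an ARE-driven luciferase reporter; % of control where 0% means no effect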)
Outline: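 HepG2 ARE-luc reporter line, 1% dialyzed FBS; 6 hr attachment at 37 C, compound pinned in, 16 hr at 37 C/5% CO2; ONE-Glo, 30 min RT, luminescence read.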

[18] = qHTS assay for small molecule agonists of the antioxidant response element (ARE) signaling pathway measured by Nrf2-dependant transcriptional activity - cell viability counter screen (AID 720653; active = well fitted curve in the direction sought with a large enough effect in the repeat runs; an effect the other way counts as inactive or inconclusive; also: % is scaled to controls: 0 for no effect and ±100 for the full control effect); conditions: ARE-bla HepG2 viability, CellTiter-Glo ATP luminescence, 16 h; hits give low values
Outline: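 ARE-bla HepG2 cells (2,000/well) rested 5 hrs at 37C/5% CO2, then exposed to compounds in DMSO for 16 hrs. Viability was read in the same wells as intracellular ATP by luminescence, 30 min at room temperature after reagent addition.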

[19] = qHTS assay for cell viability of HEK293 cells (AID 743288); conditions: ATP luminescence (CellTiter-Glo), 18 h; max response: hits give low values; also: % is scaled to controls: 0 for no effect and ±100 for the full control effect; nearly all actives have a fitted effect of over 50% in size
Outline: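 Luminescent ATP quantitation served as the viability read-out. Cells (parental HEK293, 2,000/well) received compounds after at least 5 h at 37 C and were exposed for 18 h before a 30 min room-temperature reagent step.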

[20] = qHTS assay for cell viability of the p53RE-bla HCT-116 cell line (AID 743292); also: % is scaled to controls: 0 for no effect and ±100 for the full control effect; nearly all actives have a fitted effect of over 55% in size
Outline: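 Luminescent ATP quantitation (CellTiter-Glo) served as the viability read-out; reagent was added after 16 h compound exposure at 37 C and read after 30 min at room temperature. Cells: p53RE-bla HCT-116, 4,000 per well.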

CCCSC(=O)Cl
inactive: activity change, negative = cytotoxicity [1] -16.5% | Potency [2] | Potency [3] | Potency [4] | Potency [5] | Potency [6] | Potency [7] | Potency [8] | Potency [9] | Potency [10] | Potency [11] | Potency [12] | Potency [13] | Potency [14] | Potency [15] | max response [16] -0.0229% | outcome [17] | max response [18] -4.21% | max response [19] -1.07% | Potency [20]

CC(Cl)Cl
inactive: activity change, negative = cytotoxicity [1] -11.1% | Potency [2] | Potency [3] | Potency [4] | Potency [5] | Potency [6] | Potency [7] | Potency [8] | Potency [9] | Potency [10] | Potency [11] | Potency [12] | Potency [13] | Potency [14] | Potency [15] | max response [16] 4.62% | outcome [17] | max response [18] -2.99% | max response [19] -4.5% | Potency [20]

O=C(Cl)/C=C/C(=O)Cl
inactive: activity change, negative = cytotoxicity [1] 3.07% | Potency [2] | Potency [3] | Potency [4] | Potency [5] | Potency [6] | Potency [7] | Potency [8] | Potency [9] | Potency [10] | Potency [11] | Potency [12] | Potency [13] | Potency [14] | Potency [15] | max response [16] -3.04% | outcome [17] | max response [18] 3.07% | max response [19] 1.49% | Potency [20]

Cc1cccc([N+](=O)[O-])c1
inactive: activity change, negative = cytotoxicity [1] -15.4% | Potency [2] | Potency [3] | Potency [4] | Potency [5] | Potency [6] | Potency [7] | Potency [8] | Potency [9] | Potency [10] | Potency [11] | Potency [12] | Potency [13] | Potency [14] | Potency [15] | max response [16] -3.99% and -0.65% | outcome [17] | max response [18] -0.821% and -5.67% | max response [19] -6% and -15.6% | Potency [20]

c1ccc2c(c1)CCCC2
inactive: activity change, negative = cytotoxicity [1] 9.97% | Potency [2] | Potency [3] | Potency [4] | Potency [5] | Potency [6] | Potency [7] | Potency [8] | Potency [9] | Potency [10] | Potency [11] | Potency [12] | Potency [13] | Potency [14] | Potency [15] | max response [16] -0.424% | outcome [17] | max response [18] -5.84% | max response [19] -7.83% | Potency [20]

S=C=Nc1cccc2ccccc12
inactive: activity change, negative = cytotoxicity [1] 6.83% | Potency [3] | Potency [4] | Potency [5] | Potency [6] | Potency [7] | Potency [8] | Potency [9] | Potency [10] | Potency [11] | Potency [12] | Potency [13] | Potency [14] | Potency [15] | max response [16] 5.47% | outcome [17] | max response [18] -2.47% | max response [19] 0.149% | Potency [20]

O=NN(c1ccccc1)c1ccccc1
inactive: activity change, negative = cytotoxicity [1] 2.63% | Potency [2] | Potency [3] | Potency [4] | Potency [5] | Potency [6] | Potency [7] | Potency [8] | Potency [9] | Potency [10] | Potency [11] | Potency [12] | Potency [13] | Potency [14] | Potency [15] | max response [16] 3.69% and -0.619% | outcome [17] | max response [18] -4.67% and 8.95% | max response [19] -0.72% and 1.61% | Potency [20]

CCCCCCCC(=O)Cl
inactive: activity change, negative = cytotoxicity [1] 1.92% | Potency [2] | Potency [3] | Potency [4] | Potency [5] | Potency [6] | Potency [7] | Potency [8] | Potency [9] | Potency [10] | Potency [11] | Potency [12] | Potency [13] | Potency [14] | Potency [15] | max response [16] 1.85% | outcome [17] | max response [18] 7.34% | max response [19] -11% | Potency [20]

O=[N+]([O-])c1cccc2ccccc12
inactive: activity change, negative = cytotoxicity [1] 2.46% | Potency [2] | Potency [3] | Potency [4] | Potency [5] | Potency [6] | Potency [7] | Potency [8] | Potency [9] | Potency [10] | Potency [11] | Potency [12] | Potency [13] | Potency [14] | Potency [15] | max response [16] -0.448% and 0.96% | outcome [17] | max response [18] 8.97% and -15.3% | max response [19] -12% and 2.53% | Potency [20]

C=CCOC(=O)c1ccccc1N
inactive: activity change, negative = cytotoxicity [1] 1.61% | Potency [2] | Potency [3] | Potency [4] | Potency [5] | Potency [6] | Potency [7] | Potency [8] | Potency [9] | Potency [10] | Potency [11] | Potency [12] | Potency [13] | Potency [14] | Potency [15] | max response [16] 1.13% | outcome [17] | max response [18] 4.08% | max response [19] 8.68% | Potency [20]
